Source: PubChem BioAssay (NCI)
The panel holds about 79,000 compounds, 15% with a hit somewhere; the sample as a whole holds those more often. Activity calls are given as the source filed them. No stated cut-off is given here; in the data, active means growth inhibition above about 70%; inactive means the rest. Where a SMILES comes first, the peptide text is derived from it. [ ]: non-standard residue; d: D form. The star is where a group is joined. ξ: configuration not given here. ξL = CC(C)CC(N)C(=O)O; ClAc = O=C(CCl)*

Test: NCI Yeast Anticancer Drug Screen. Data for the mlh1 rad18 strain (AID 175)
Conditions: S. cerevisiae mlh1 rad18 strain growth inhibition; at 50.0 µM; hits give high values
In short: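 Genetically defined yeast (DNA repair-deficient) exposed to compounds; growth inhibition determined relative to vehicle.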

Which growth inhibition does the source give for `O=C(O)/C=C/C(=O)Nc1cc(Cl)ccc1Cl` here?
Its growth inhibition is 24.6% (inactive).

Which growth inhibition does the source give for `Cc1ccc(/C=N/N2C(=O)c3ccccc3C2=O)cc1` here?
The growth inhibition was -37.9% (inactive).

With `CCN(CC#N)c1ccc(Nc2cc(Cl)ccc2Cl)cc1` as the molecule, how does the growth inhibition read?
The growth inhibition was 0.3% (inactive).

With `CN(C)c1ccc(P(c2ccc(N(C)C)cc2)c2ccc(N(C)C)cc2)cc1` as the molecule, how does the growth inhibition read?
The growth inhibition was -25.2% (inactive).

Which growth inhibition does the source give for `O=CNC(Cc1ccc(O)cc1)C(=O)O` (stereo not drawn) here?
The growth inhibition was -8.4% (inactive).

Which growth inhibition does the source give for `CC(C)CC(NC(=O)CCl)C(=O)NCC(=O)O` (stereo not drawn) (ClAc-[ξL]-Gly-OH) here?
Its growth inhibition is -3.75% (inactive).

Which growth inhibition does the source give for `CCCCCCCCCCCCOc1ccccc1C=O` here?
Its growth inhibition is -17.4% (inactive).

For `CCOC(=O)c1c(C)nc(C)c(C(=O)OCC)c1-c1cccc([N+](=O)[O-])c1`, which growth inhibition is on record?
The growth inhibition was 25.9% (inactive).

With `CCOc1ccc(NC(=O)C2CCC(C)(C(=O)O)C2(C)C)cc1` (stereo not drawn) as the molecule, how does the growth inhibition read?
Its growth inhibition is -0.8% (inactive).

For `Nc1n[nH]c(=S)n1-c1ccc(Cl)cc1`, which growth inhibition is on record?
Its growth inhibition is -13% (inactive).

With `N#C/C(=C1C=C/C(=N/O)C(Br)=C/1)c1ccccc1` as the molecule, how does the growth inhibition read?
The growth inhibition was 22% (inactive).

Which growth inhibition does the source give for `COc1cc(/C=N\NC(=O)OC(C)(C)C)cc(OC)c1OC` here?
The growth inhibition was 10.5% (inactive).

For `CCOC(=O)C(C#N)N=Nc1ccccc1` (stereo not drawn), which growth inhibition is on record?
The growth inhibition was 10.2% (inactive).

For `CN(C)c1ccc(C2=C([O-])C(=C3C=CC(=[N+](C)C)C=C3)C2=O)cc1`, which growth inhibition is on record?
The growth inhibition was -5.55% (inactive).

With `CC(=O)NCc1cc(CNC(C)=O)c(C)cc1C` as the molecule, how does the growth inhibition read?
The growth inhibition was -23.6% (inactive).

Which growth inhibition does the source give for `O=C(N/N=C/c1ccc2c(c1)CCC2)c1cc2ccccc2cc1O` here?
The growth inhibition was 7.2% (inactive).

With `O=C(CN1C(=O)c2ccccc2C1=O)c1ccc(Br)cc1` as the molecule, how does the growth inhibition read?
The growth inhibition was 12.9% (inactive).

Which growth inhibition does the source give for `CN(Cc1ccccc1)Cc1ccccc1` here?
The growth inhibition was 14.7% (inactive).

With `COc1cc(/C=N\Nc2ccccc2[N+](=O)[O-])cc(OC)c1OC` as the molecule, how does the growth inhibition read?
Its growth inhibition is -12.9% (inactive).

For `CCCCN1CCNCC1`, which growth inhibition is on record?
Its growth inhibition is -2.55% (inactive).

With `S=C(S)N1CCC(CCCC2CCN(C(=S)S)CC2)CC1` as the molecule, how does the growth inhibition read?
Its growth inhibition is -13.2% (inactive).

For `O=C(O)c1ccccc1Oc1ccccc1C(=O)O`, which growth inhibition is on record?
The growth inhibition was -22.6% (inactive).

For `CSc1sc2cc([N+](=O)[O-])ccc2[n+]1C`, which growth inhibition is on record?
Its growth inhibition is 55.4% (inactive).

For `CCn1c2[n+](c3ccccc31)CCC2`, which growth inhibition is on record?
Its growth inhibition is 3.65% (inactive).

Which growth inhibition does the source give for `Oc1cc(Br)ccc1C=Nc1ccc(N2CCCCC2)cc1` here?
The growth inhibition was 17.8% (inactive).

Which growth inhibition does the source give for `O=S(=O)(O)c1ccc(-c2ccccc2)cc1` here?
The growth inhibition was -5.4% (inactive).

With `O=C1NC(=O)C(c2ccccc2)(C2CCC2)N1` (stereo not drawn) as the molecule, how does the growth inhibition read?
The growth inhibition was -13.3% (inactive).

For `CCN(CC)c1ccc(N=Cc2ccccc2S(=O)(=O)O)cc1`, which growth inhibition is on record?
The growth inhibition was 34% (inactive).

With `N#CCC(=O)OCCCCOC(=O)CC#N` as the molecule, how does the growth inhibition read?
The growth inhibition was 15.4% (inactive).

For `CCCCCCCCCCCC(O)CCCCC` (stereo not drawn), which growth inhibition is on record?
The growth inhibition was -38.9% (inactive).

Which growth inhibition does the source give for `c1cc[n+](CCNCC[n+]2ccccc2)cc1` here?
The growth inhibition was 36.6% (inactive).

For `COC(=O)c1nc(Br)cnc1N`, which growth inhibition is on record?
The growth inhibition was -0.45% (inactive).

Which growth inhibition does the source give for `O=[N+]([O-])c1ccc2nc3c4ccccc4c4ccccc4c3nc2c1` here?
The growth inhibition was 3.65% (inactive).

With `COc1cc(-c2cc(=O)c3c(O)cc(O)cc3o2)cc(OC)c1OC` as the molecule, how does the growth inhibition read?
The growth inhibition was 40% (inactive).

With `Cc1cccc(-c2nc3cc(Cl)ccc3c(=O)o2)c1` as the molecule, how does the growth inhibition read?
The growth inhibition was 6.6% (inactive).

For `CC12CC3CC(C(Cl)C(=O)O)(C1)CC(C(Cl)C(=O)O)(C3)C2` (stereo not drawn), which growth inhibition is on record?
The growth inhibition was 46.6% (inactive).

Which growth inhibition does the source give for `CC12CC3(C)CC(C)(C1)CC(C(Cl)C(=O)O)(C2)C3` (stereo not drawn) here?
The growth inhibition was 29.2% (inactive).

With `CC(C)N(C)c1ccc(N=Nc2cc(Cl)ccc2Cl)cc1` as the molecule, how does the growth inhibition read?
The growth inhibition was -24.4% (inactive).
